Results published in PubChem BioAssay AID743060 (The Scripps Research Institute Molecular Screening Center, 2013).

Test: inhibitors of T. brucei MetRS aminoacylation, late-stage follow-up, biochemical, radioactivity, round 1 (AID 743060)
Settings: purified enzyme, radiolabel aminoacylation, scintillation, 2 h; at 10 µM; stronger effect = higher value

| Structure (SMILES) | inhibition [%] |
| --- | --- |
| COc1cccc(NC(=O)C2CC(=O)n3c(nc4ccccc43)N2)c1 (centres undefined) | 31.5 |
| O=C(NCc1nc2ccccc2[nH]1)C1=C[C@H](c2ccc(Br)cc2)C[C@H](OCCCCO)O1 | 94.3 |
| O=C(Cn1cc(C(=O)C(=O)N2CCCC2)c2ccccc21)Nc1ccccc1 | 9.2 |
| O=C(CSc1nnc2c(n1)[nH]c1ccc(Br)cc12)NCc1ccccc1 | 59.7 |
| O=C(NCCc1nc2ccccc2[nH]1)c1ccc(Cl)c(Cl)c1 | 97.5 |
| CNC(=S)N(CCc1ccccc1)C1CC(=O)N(c2ccc(Br)cc2)C1=O (centres undefined) | 99.7 |
| O=C(NCc1nc2ccccc2[nH]1)C1=C[C@@H](c2ccccc2)C[C@@H](OCc2ccc(CO)cc2)O1 | 94.3 |
| O=C(NNC(=O)c1cc(-c2ccc(Cl)c(Cl)c2)nc2ccccc12)Nc1ccccc1 | 85.5 |
| CCOC(=O)N1CCC(Nc2c(Nc3ccc(F)cc3)c(=O)c2=O)CC1 | 72.7 |
| O=C(NCc1nc2ccccc2[nH]1)C1=C[C@H](C2CC2)C[C@H](OCc2ccc(CO)cc2)O1 | 56.9 |
| CC(C)c1nc2ccc(C(=O)N(C)CCc3nc4ccc(F)cc4[nH]3)cc2o1 | -7.17 |
| COc1ccc(OCC(O)CNC(=O)Nc2ccc(Cl)cc2)cc1 (centres undefined) | 61.9 |
| O=C(NCCc1nc2ccccc2[nH]1)c1c(F)cccc1F | 1.38 |
| O=C(C(=O)N1CCOCC1)c1cn(CC(=O)N2CCCc3ccccc32)c2ccccc12 | -4.11 |
| O=C(NCc1nc2ccccc2[nH]1)C1=C[C@H](c2ccc(Br)cc2)C[C@H](OCc2ccc(CO)cc2)O1 | 94.6 |
| CCN(CCc1nc2ccc(C)cc2[nH]1)C(=O)c1ccc2ncccc2c1 | -5.17 |
| CCN(C(=O)Cn1cc(C(=O)C(=O)N2CCOCC2)c2ccccc21)c1ccccc1 | -23.7 |

| Structure (SMILES) | inhibition [%] |
| --- | --- |
| O=C(NNC(=O)c1ccc(-n2cncn2)c([N+](=O)[O-])c1)c1ccc(Cl)cc1 | 73 |
| CCc1ccc2[nH]c3nc(SCC(=O)NCc4cccc(OC)c4)nnc3c2c1 | 0.65 |
| Brc1cnc2nc(SCc3nc4ccccc4[nH]3)[nH]c2c1 | 84.9 |
| Cc1[nH]c2ccc(Br)cc2c(=O)c1CN1CCCCCC1 | 86.6 |
| COCCc1nc2ccc(C(=O)NCCc3nc4ccc(OC)cc4[nH]3)cc2o1 | -2.59 |
| CC(CC(=O)Nc1cccc(Br)c1)=NNC(=O)c1ccc(O)cc1O | 90.5 |
| Cc1ccc(CNC(=O)CSc2nnc3c(n2)[nH]c2ccc(C)cc23)cc1 | 71.3 |
| CC(=O)c1ccc(N2CCN(C(=O)CCCn3c(=O)[nH]c4ccc(Br)cc4c3=O)CC2)cc1 | 97 |
| CCO[C@@H]1OC(C(=O)NCc2nc3ccccc3[nH]2)=C[C@H](c2ccc(Br)cc2)[C@H]1CCCO | 64 |
| Cc1ccc(C(=O)NCCc2nc3ccccc3[nH]2)cc1C | -3.55 |
| CC(=O)c1c[nH]c(C(=O)NCc2cccc(C(F)(F)F)c2)c1 | 92.7 |
| O=C(C[C@H]1C(=O)N(Cc2ccccc2)C[C@@H]1c1ccc(Br)cc1)Nc1ccc(Br)cc1 | 94.4 |
| O=C(CC=NOCc1ccc([N+](=O)[O-])cc1)Nc1ccc(Br)cc1 | 84.7 |
| O=C(NCc1nc2ccccc2[nH]1)C1=C[C@H](c2ccccc2)C[C@H](OCc2ccc(CO)cc2)O1 | 61.8 |
| Cc1ccc(C(=O)NCCc2nc3ccccc3[nH]2)cc1[N+](=O)[O-] | 86.4 |
| O=C1CC(SCc2nc3ccccc3[nH]2)C(=O)N1c1cccc(Cl)c1 (centres undefined) | 52.6 |
| CC(=O)N(CCc1ccccc1)C1CC(=O)N(c2ccc(Br)cc2)C1=O (centres undefined) | -21.2 |
